Bioassay records deposited in PubChem BioAssay by National Center for Advancing Translational Sciences (NCATS).
HTT aggregate – reduces HttQ103-GFP aggregates in PC12 cells | Potency, µM (titrated, usually from 46.1 µM), usual class: inhibitors | 1.1% of 220,000 active | PC12 HttQ103-GFP aggregates, Acumen cytometry, 40 h; further: nearly all actives have a fitted effect of over 60% in size
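Aggregate formation scored by laser-scanning cytometer (488 excitation, 500–530 emission) in lysed PC12 cells expressing Q103-GFP after 100 nM tebufenozide induction; library tested in dose series, with ATPLite reagent added in the multiplex.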
HTT cytoprotect – cytoprotection in Huntington HTT-Q103 PC12 cell model; PC12 HTT-Q103 induced, cytoprotection, ATP luminescence, 40 h; Potency, µM (doses to about 56.4 µM), hits mostly activators; 0.14% of 230,000 active; AID 1471; further: nearly all actives have a fitted effect of over 45% in size
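Cells were plated at 1500 per well in phenol red-free DMEM with 5% equine and 5% calf serum. Tebufenozide (100 nM final) and compounds were added, then ATPlite reagent, and luminescence was read.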
PNC assembly inh – perinucleolar compartment assembly inhibition; 3.1% of 140,000 active; AID 2417; activity change (PNC), negative = inhibition, % at 10 µM; PC3M PTB-GFP, PNC prevalence imaging, 16 h; active compounds read low;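 active means readout at or below -70, meaning at least 70% loss of cells showing the perinucleolar compartment, a nuclear body marking cancer cells; inconclusive means readout between -30 and a set limit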
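Read-out is percentage of cells bearing a perinucleolar compartment, from automated 20x imaging of fixed, Hoechst-stained PC3M PTB-GFP cells. Cells were seeded 4 h, then exposed 16 h to compound (23 nl of library stock) in duplicate plates.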
Each line names hits and unclear results; the compound was inactive in the other large screens. Only a selection was taken, and hits are over-represented in it overall. Unless noted, the call rests on the fitted dose curve; in most records, active means well fitted curve in the direction sought with a large enough effect; inconclusive means small, poorly fitted or top-dose-only effect, or another doubt; inactive means no such curve, though single readings can be large; an effect the other way counts as inactive or inconclusive.

COc1ccc(CC(=O)n2nc(-c3ccccc3)nc2NCc2ccco2)cc1	none
CCOc1ccc(NC(=O)C2CC(=O)OC2c2ccccc2)cc1 (configuration not stated)	none (no result: PNC assembly inh)
CC(C)C(=O)Nc1cccc(C(=O)N2CCCCC2C)c1 (configuration not stated)	HTT aggregate 10µM
O=C(O)c1ccc(C2CCCCC2)cn1	HTT aggregate 3.16µM, PNC assembly inh inconclusive
COc1ccc(CNCCC(c2ccccc2)C2CCOC(C)(C)C2)cc1 (configuration not stated)	none (no result: HTT cytoprotect, PNC assembly inh)
CN1/C(=C\C=N\NC(=O)c2ccccc2Br)C(C)(C)c2ccccc21	HTT aggregate 11µM
CCCCCn1c(=O)c2ccccc2n2c(CCl)nnc12	none (no result: PNC assembly inh)
COc1ccccc1N1CCN(CC(=O)c2ccc3ccn(C(C)=O)c3c2)CC1	none
CC(=O)Oc1cccc(N2C(=O)c3ccccc3C2=O)c1	PNC assembly inh -85
O=C(Nc1ccc(CN2CCOCC2)cc1)c1ccc(-c2ccc(Cl)cc2Cl)o1	HTT aggregate inconclusive (no result: PNC assembly inh)
COc1cc(C2CC(=O)Nc3n[nH]c(-c4ccccc4)c32)cc(OC)c1OC (configuration not stated)	none (no result: PNC assembly inh)
O=C(NC1=NCCS1)c1cc(-c2ccc(F)cc2)nc2ccccc12	PNC assembly inh inconclusive
Cc1cc(C(=O)N/N=C/c2ccco2)c2ccccc2n1	HTT cytoprotect inconclusive
Cc1nn(Cc2c(Cl)cccc2Cl)c(C)c1C(=O)NCc1ccc(C)n1C	none
Cc1ccc(-c2nc3cc(Cl)ccc3o2)cc1	PNC assembly inh inconclusive
CN(C1=C(NC(=O)c2ccccc2)C(=O)c2ccccc2C1=O)C1CCS(=O)(=O)C1 (configuration not stated)	HTT aggregate 22µM
O=C1C2C3C=CC(C3)C2C(=O)N1c1cccc(N2C(=O)C3C4C=CC(C4)C3C2=O)n1 (configuration not stated)	PNC assembly inh -98.8
Fc1cccc2sc(Nc3nnc(-c4ccccc4)o3)nc12	HTT aggregate 11.2µM
CC1CCN(S(=O)(=O)c2ccc3c(c2)oc(=O)n3CC(=O)NCc2ccc3c(c2)OCO3)CC1	HTT aggregate 8.9µM
COc1ccc(N(CC(=O)N2CCc3ccccc3C2)S(C)(=O)=O)cc1	PNC assembly inh inconclusive
O=C(c1cccs1)N1CCc2ccccc21	PNC assembly inh inconclusive
COc1cc(NC(=O)CCc2ccccc2)nc(OC)n1	PNC assembly inh inconclusive
Cc1cccc(C(=O)N2CCN(c3ncnc4c3cnn4-c3ccccc3)CC2)c1	HTT aggregate inconclusive
CCN1CCN(Cc2ccc(OCc3ccccc3)cc2)CC1	none
COC(=O)c1ccccc1Sc1ncnc2onc(C)c12	HTT aggregate inconclusive (no result: PNC assembly inh)
CCC(CO)n1c(SCc2cc([N+](=O)[O-])cc3c2OCOC3)nc2ccccc2c1=O (configuration not stated)	HTT aggregate inconclusive
COc1ccc(C(C#N)C2(C)OCCO2)cc1OC (configuration not stated)	HTT aggregate 2.5µM
Cc1cc(NC(=O)CCCS(=O)(=O)c2nc(-c3cccs3)cc(C(F)(F)F)n2)no1	HTT aggregate 10µM, PNC assembly inh inconclusive
Cc1ccc(C(=O)CCC(=O)O)cc1	none
CCCc1cc(C(=O)Nc2cccnc2)no1	PNC assembly inh -105.7
O=[N+]([O-])c1ccc(O)c2ncccc12	HTT aggregate 3.5µM
Cc1ccc(/C=[N+](/[O-])C2SC(=S)N(C)C2(C)C)cc1 (configuration not stated)	none
CCCCN(CC)C(=S)Nc1ccc2nc(N3CCN(C)CC3)cc(C)c2c1	none (no result: PNC assembly inh)
CC(=O)Nc1cccc(C(=O)O)n1	none (no result: PNC assembly inh)
COc1ccc(N=Nc2ccc(O)c3ncccc23)cc1	none (no result: PNC assembly inh)
NC(=O)CSc1nc(C2CC2)nc2sc3c(c12)CCCC3	none (no result: PNC assembly inh)
CCOc1ccc(C(=O)CCN2CCCCCC2)cc1	HTT aggregate inconclusive
O=C(c1cccs1)N(Cc1ccccn1)Cc1ccco1	none
CCCCCCCCCC(=O)NNC(=O)c1c(O)c2ccccc2n(CCC)c1=O	none (no result: PNC assembly inh)
O=C(Nc1nc(NC(=O)c2ccco2)n(-c2ccccc2)n1)c1ccccc1	HTT aggregate inconclusive, HTT cytoprotect 4µM
CC(=O)NC(c1ccco1)c1ccc2cccnc2c1O (configuration not stated)	HTT aggregate 3.55µM
COc1cc(OC)cc(-c2nc3cc(C)ccc3o2)c1	PNC assembly inh -117
O=C(NC1CCN(C(=O)N2c3ccccc3Sc3ccccc32)CC1)c1ccco1	HTT aggregate inconclusive
O=C(N/N=C/c1cc(Br)ccc1O)c1ccncc1	none (no result: PNC assembly inh)
Cc1cc(NC(=O)c2cc3ccccc3oc2=O)no1	none
